For 40 compounds, nuclear beta-catenin stimulation results are on record in PubChem BioAssay.

A number with no mark means an inactive call. Rule as the data show it: active = nuclear beta-catenin stimulation mostly above about 4.2% (no sharp cut-off); inactive = mostly below about 10%.

The assay in a line: stimulators of nuclear beta-catenin in C2C12, primary screen, imaging, WNT3A-conditioned medium, mouse C2C12, NPC library (AID 1117326). Also: reference of the scale not given here. To be noted: at 10 µM, active compounds read high.
`Cc1cccc(C)c1NC(=O)CN1CCCC1=O`: the nuclear beta-catenin stimulation is -1.9%. For the compound `CC(=O)[C@H]1CC[C@H]2[C@@H]3CC[C@H]4C[C@H](O)CC[C@]4(C)[C@H]3C(=O)C[C@]12C`, the nuclear beta-catenin stimulation is 0.5%. As for `CC(O)CN1CCN(CC(=O)[O-])CCN(CC(=O)[O-])CCN(CC(=O)[O-])CC1.[Gd+3]` (stereo not given), the figure is -1.8%; as for `CCCN1CCC[C@@H]2Cc3nc(N)ncc3C[C@H]21`, 4.8%.

Turning to `CC(C)c1c(CN(C)C(C)Cc2ccccc2)n(C)n(-c2ccccc2)c1=O` (stereo not given), the nuclear beta-catenin stimulation is 1.5%.

For `Cn1c(CCCC(=O)O)nc2cc(N(CCCl)CCCl)ccc21`, the nuclear beta-catenin stimulation is 3%. As for `CN1[C@@H]2CC[C@H]1CC(OC(=O)c1cc(Cl)cc(Cl)c1)C2` (stereo not given in full), the figure is 5.5%; as for `O=[N+]([O-])c1ccc([As](=O)(O)O)cc1`, 2.2%; as for `COP(=O)(OC)OC=C(Cl)Cl`, -0.5%. Next, `FC(F)(F)c1cccc(C2=CCN(CCc3ccc4ccccc4c3)CC2)c1`: -0.7%; `COc1ccc(CN2CCNCC2)c(OC)c1OC`: 0.8%; `COP(=O)(OC)C(O)C(Cl)(Cl)Cl` (stereo not given): -1.9%.

In the case of `C#C[C@]1(O)C=C[C@H]2[C@@H]3CCC4=CC(=O)CC[C@@H]4[C@H]3CC[C@@]21CC`, the nuclear beta-catenin stimulation was 0.9%. As for `Cc1ncsc1CCCl`, the figure is 1%. Next, `C=CCN1C[C@H](C)N([C@H](c2ccc(C(=O)N(CC)CC)cc2)c2cccc(OC)c2)C[C@H]1C`: 1.7%. `CCCCc1ccc(C(=O)O)nc1`: the nuclear beta-catenin stimulation is 0.7%. As for `Cc1ccc(S(=O)(=O)N[C@@H](CCCCN)C(=O)CCl)cc1`, the figure is 2.3%. `c1ccc(C2CC2)c(OCC2=NCCN2)c1`: the nuclear beta-catenin stimulation is 1.3%. Next, `Fc1ccc(C(OCCN2CCN(CCCc3ccccc3)CC2)c2ccc(F)cc2)cc1`: 21.5%; `CC[N+](CC)(CC)CC`: 3.6%; `O=c1n(Cl)c(=O)n(Cl)c(=O)n1Cl`: -0.9%. As for `CCCCC/C=C\C/C=C\C/C=C\C/C=C\CCCC(=O)NCC(=O)O`, the figure is 0.8%; as for `COC[C@@H](NC(C)=O)C(=O)NCc1ccccc1`, 0.6%; as for `CCOC(=O)CC(SP(=S)(OC)OC)C(=O)OCC` (stereo not given), 1%. Next, `C[C@]12CC[C@H](O)CC1=CC[C@@H]1[C@@H]2CC[C@]2(C)C(=O)CC[C@@H]12`: 3.7%; `O=C(O)Cc1ccccc1`: 0.2%; `CC(C)(C)OC(=O)c1ncn2c1[C@@H]1CCCN1C(=O)c1c(Br)cccc1-2`: 4%. Consider `NCC1(CC(=O)O)CCCCC1`, for which the nuclear beta-catenin stimulation was 1%. Consider `Cc1nnc2n1-c1sc(CCC(=O)N3CCOCC3)cc1C(c1ccccc1Cl)=NC2`, for which the nuclear beta-catenin stimulation is 0.3%. Turning to `CCCC[N+]1(C)[C@@H]2CC(OC(=O)[C@H](CO)c3ccccc3)C[C@H]1[C@@H]1O[C@@H]12` (stereo not given in full), the nuclear beta-catenin stimulation was 1.5%. Next, `CNCC(=O)c1ccc(O)c(O)c1`: -2.8%; `C[N+]1(C)[C@@H]2CC[C@H]1CC(OC(=O)C(CO)c1ccccc1)C2` (stereo not given in full): 0.5%; `Clc1cccc(SC2CCNCC2)n1`: 1%. Consider `O=C(NC(=O)c1c(F)cccc1F)Nc1cc(Cl)c(OC(F)(F)C(F)C(F)(F)F)cc1Cl` (stereo not given), for which the nuclear beta-catenin stimulation is 2.8%. With `CC(C)NCC(O)c1ccc(N)c(C#N)c1` (stereo not given), the nuclear beta-catenin stimulation was -0.6%. As for `CN1C[C@@H](NS(=O)(=O)N(C)C)C[C@@H]2c3cccc4c3c(cn4C)C[C@H]21`, the figure is 0.4%; as for `O=C1NCN(c2ccccc2)C12CCN(CC1COc3ccccc3O1)CC2` (stereo not given), -0.5%; as for `COc1ccc(C(=O)c2c(C)n(CCN3CCOCC3)c3ccccc23)cc1`, 1.2%. As for `N#CC(C#N)=Cc1ccc(O)c(O)c1`, the figure is 3.9%. As for `O=C(O)c1ccc2[nH]cc(CCCCN3CC=C(c4ccccc4)CC3)c2c1`, the figure is -0.5%.
